High-throughput results as filed in PubChem BioAssay.
Beta apoptosis: beta cell apoptosis inhibition; 300,000 compounds, 0.8% hits; protection from apoptosis, % (no concentration beside the values); INS-1E cytokine-induced death, ATP luminescence, 48 h; percent of positive-control rescue, neutral wells zero;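 active = Every replicate reaches about 75%, or at least half do and their mean reaches it too, limit read from the data; inconclusive = At least half of replicates reach the limit but their mean does not; inactive = Under half of replicates reach the limit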;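 also: 0% = cytokine-treated negative control wells and 100% = positive control rescue; higher means more ATP so stronger rescue from cytokine killing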
Mdm2-MdmX inh: disrupts the human Mdm2-MdmX interaction. AID 485346. SaOS-2 split-luciferase Mdm2/MdmX complementation, luminescence. inhibition, % at 8 µM. 330,000 compounds, 3% hits. O15151+Q00987;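 active = inhibition of at least 50% at 8 µM in the primary screen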
Target sequence (O15151 whole entry, looked up): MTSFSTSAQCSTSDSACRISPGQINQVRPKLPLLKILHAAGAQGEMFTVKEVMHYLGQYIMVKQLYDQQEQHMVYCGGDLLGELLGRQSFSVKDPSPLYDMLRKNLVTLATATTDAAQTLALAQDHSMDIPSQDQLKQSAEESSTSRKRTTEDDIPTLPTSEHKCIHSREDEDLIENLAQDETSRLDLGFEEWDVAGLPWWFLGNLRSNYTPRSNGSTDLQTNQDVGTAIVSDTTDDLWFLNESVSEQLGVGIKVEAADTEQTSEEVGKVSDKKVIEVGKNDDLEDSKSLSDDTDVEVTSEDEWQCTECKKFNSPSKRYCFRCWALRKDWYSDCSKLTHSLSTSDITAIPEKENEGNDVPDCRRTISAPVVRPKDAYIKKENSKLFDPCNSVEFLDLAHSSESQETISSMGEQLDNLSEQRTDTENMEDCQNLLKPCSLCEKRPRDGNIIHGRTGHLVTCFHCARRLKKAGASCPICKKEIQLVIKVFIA
Target sequence (Q00987 whole entry, looked up): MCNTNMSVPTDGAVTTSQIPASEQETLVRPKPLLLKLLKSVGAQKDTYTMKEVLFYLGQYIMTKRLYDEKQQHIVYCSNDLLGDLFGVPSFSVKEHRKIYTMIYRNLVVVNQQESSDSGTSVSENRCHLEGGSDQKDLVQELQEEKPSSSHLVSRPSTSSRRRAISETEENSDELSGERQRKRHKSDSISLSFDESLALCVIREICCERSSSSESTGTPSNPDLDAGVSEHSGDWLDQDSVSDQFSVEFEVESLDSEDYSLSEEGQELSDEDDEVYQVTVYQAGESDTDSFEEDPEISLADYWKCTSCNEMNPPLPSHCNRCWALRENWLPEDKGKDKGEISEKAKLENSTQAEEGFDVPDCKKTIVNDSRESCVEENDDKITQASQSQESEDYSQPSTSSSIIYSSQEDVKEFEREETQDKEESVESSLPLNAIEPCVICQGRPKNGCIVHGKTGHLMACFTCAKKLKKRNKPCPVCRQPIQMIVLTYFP
SKKanGAS inh: blocks kanamycin growth of S. pyogenes SKKanGAS strain | 300,000 compounds, 1.3% hits | inhibition, % at 7.5 µM | BacTiter-Glo, 6 h;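 active = mean replicate score, as percent of positive control median, at least 50; inconclusive = mean below 50 but one replicate at or above 50; inactive = mean and every replicate below 50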;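 also: strain carries kanamycin resistance gene driven by streptokinase promoter and grows in 40 µg/ml kanamycin; loss of luminescence reflects streptokinase promoter inhibition or plain growth inhibition; 0% = median of DMSO wells and 100% = positive control at its reference dose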
CSC inhib: blocks cancer stem cells | cancer stem cell-like cells viability, luminescence | inhibition, % at 7.5 µM | 300,000 compounds, 1.1% hits | AID 2717; in the data active = inhibition above about 75%; inconclusive = no clear call, values can overlap the other calls; tested in HMLE shEcad cells
GRIN3A LBD mod: modulators (binders) of human NR3A ligand-binding domain | NR3A LBD differential scanning fluorimetry, Tm shift; 0% = protein alone, 100% = glycine-bound protein | Tm shift relative to glycine control, % at 25 µM | 340,000 compounds, 2.5% hits | AID 1259313;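 active = melting temperature shift of at least 10% of the positive control shift, at one fixed dose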
MPTP inh: permeability transition pore inhibition. isolated mouse mitochondria, Ca2+ swelling absorbance, 30 min. inhibition, % at 10 µM. 360,000 compounds, 1.4% hits. AID 602449;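 active = inhibition of 50% or more, scaled per plate between neutral and stimulator controls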;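 also: 0% = DMSO wells given calcium and 100% = 1 mM EGTA wells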
Mdm2 MdmX conf: human Mdm2/MdmX binding inhibition, confirmed; shares compounds with Mdm2-MdmX inh; luminescent assay; inhibition, % at 8 µM; 10,000 compounds, 55% hits; AID 489028; in the data active = inhibition above about 40%
Full FLuc ctr: full-length luciferase inhibition in Mdm2/MdmX counter-screen; shares compounds with Mdm2-MdmX inh; SaOS-2 full-length luciferase counterscreen, luminescence; inhibition, % at 8 µM; 6,200 compounds, 77% hits; AID 504607;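 active = mean inhibition at 8 µM reaching about 37%, which flags the compound as non-specific, limit read from the data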;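 also: p53-null SaOS-2 cells with luciferase driven by a doxycycline-inducible promoter; compound on cells about two nights before reading with doxycycline added after day one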
The depositor's hits bear a star; ? = inconclusive; . = no result given. An excerpt weighted towards active compounds, which were near 6.9% of everything screened.

SMILES | Beta apoptosis | Mdm2-MdmX inh | SKKanGAS inh | CSC inhib | GRIN3A LBD mod | MPTP inh | Mdm2 MdmX conf | Full FLuc ctr
COc1ccccc1NC(=O)CSc1ccc(-c2ccc(-n3ccnc3)cc2)nn1 | . | -18.7 | -1.9 | -0.2 | 0.8 | 0.5 | . | .
COc1ccc2c(-c3cnc(N4CCOCC4)nc3)c(-c3ccc(S(C)(=O)=O)cc3)sc2c1 | -12.7 | 68.4* | . | 39.1 | -0.6 | 0.0 | -2.4 | .
O=C(N/N=C/c1cc(Br)cc([N+](=O)[O-])c1O)c1ccc(NC(=O)c2ccc(F)cc2)cc1 | 46.2 | 56.0* | 58.5* | 41.7 | 18.3* | 17.3 | 37.2 | 59.7*
COc1ccc(CN2CCNC(=O)C2CC(=O)NCc2cc(C)n(C)n2)c(F)c1 (stereo not given) | -11.2 | -2.9 | -3.4 | -7.9 | 1.9 | -1.3 | . | .
Brc1nc(-c2ccccc2)nc(-c2ccccc2)c1Br | -5.3 | 79.0* | 3.1 | 50.6 | -1.8 | -0.6 | 17.5 | .
COc1cccc(-c2c(-c3cc(OC)cc(OC)c3)n(C)c3ccc(-c4cnc(N5CCOCC5)nc4)cc23)c1 | -2.7 | 71.1* | . | 42.3 | 1.7 | 0.5 | -6.3 | .
O=C(Nc1ccsc1C(=O)O)c1cccc(Oc2ccccc2)c1 | 3.0 | -45.7 | 10.6 | 45.2 | -18.9 | 0.7 | . | .
Cc1cc(C)c[n+](-c2[nH]c(=O)sc2/C=N/N=C(\N)[S-])c1 | -0.4 | 2.2 | 8.9 | 12.0 | 0.5 | -0.3 | . | .
CC[C@]12c3[nH]c4ccc(OC)cc4c3CCN1C(=O)C(CC(=O)NCC13CC4CC(CC(C4)C1)C3)C[C@@H]2C(=O)N1CCN(C(=O)c2ccco2)CC1 (stereo not given in full) | . | 38.5 | . | . | 0.7 | -0.3 | . | .
O=C(C1=C[C@H](C2CCCCC2)C[C@H](OCc2ccc(CO)cc2)O1)N1CCN(Cc2ccc3c(c2)OCO3)CC1 | . | 52.0* | 21.6 | 43.1 | 5.3 | 0.2 | 24.1 | .
O=C(NCCCCNC(=O)C(F)(F)F)C(F)(F)F | -6.0 | 7.0 | -1.2 | -5.1 | -2.0 | -0.2 | . | .
Cc1ccc2nc(N(CCCN(C)C)C(=O)c3ccc4c(c3)CCCC4)sc2c1 | -1.4 | 50.6* | 8.5 | -5.8 | -4.8 | 1.9 | 23.2 | .
N#C/C(=C\c1ccc([N+](=O)[O-])o1)c1nc2ccccc2[nH]1 | 100.1* | 97.1* | 31.5 | ? | 22.2* | . | 69.6* | 60.6*
COc1ccc([N+](=O)[O-])cc1Nc1c2ccccc2nc2ccccc12 | 66.3 | 64.4* | 2.3 | 130.7* | 0.6 | 1.9 | 63.4* | 62.6*
COc1ccc(C/C(O)=C(\C#N)c2nc3ccccc3s2)cc1 | . | 24.9 | 9.5 | . | -7.9 | 37.5 | . | .
CCN(CC(=O)NCc1ccc(F)cc1)C(=O)Cc1ccc(OC)cc1 | -5.6 | -11.4 | 0.8 | 5.0 | -1.5 | -1.4 | . | .
Cc1ccc2[nH]c3c(=O)n(CC(=O)NCCCN4CCN(c5ccc(F)cc5)CC4)ncc3c2c1 | -0.6 | 69.0* | 5.2 | -16.3 | -1.2 | 1.3 | 35.9 | .
Oc1ccccc1C=NC(c1ccccc1)C(O)c1ccccc1 (stereo not given) | -6.6 | -2.5 | -1.2 | -11.9 | -2.4 | 2.9 | . | .
CCCOc1ccc(N2C(=O)CC(SC(=N)N3N=C(c4ccccc4)CC3c3ccccc3)C2=O)cc1 (stereo not given) | 28.9 | 60.3* | 25.1 | -9.3 | -15.8 | 2.1 | 39.6 | 76.7*
Cc1ccc(NC(=O)CN(C)S(=O)(=O)c2ccc3c(c2)c(=O)n(C)c(=O)n3C)cc1 | 0.9 | 18.4 | -1.5 | 5.1 | 1.8 | -0.7 | . | .
NC(=O)CSc1nccn1Cc1ccccc1 | -0.1 | -27.9 | -5.3 | 2.7 | -1.5 | 2.3 | . | .
CCOc1ccccc1/C=C/c1cc(C(=O)O)c2ccccc2n1 | -4.4 | 0.9 | 7.6 | -12.1 | -0.9 | 0.8 | . | .
C=CCN(c1ccccc1)S(=O)(=O)c1cccc(C(=O)NC2CCN(Cc3ccccc3)CC2)c1 | 11.9 | 60.1* | -2.1 | 2.6 | 0.2 | 5.8 | 39.4 | .
Cc1cc(Nc2cc(Cl)nc(Sc3ccc(NC(=O)C4CC4)cc3)n2)n[nH]1 | -7.3 | 69.2* | 31.2 | 23.6 | 6.6 | 0.0 | 51.2* | 52.5*
O=C(NC(=S)Nc1cccc2cnccc12)c1ccccc1 | -8.2 | 60.8* | -5.2 | -11.4 | 1.3 | -1.2 | 33.9 | .
